FBPA Giardia inh – qHTS Assay for Inhibitors of Fructose-1,6-bisphosphate Aldolase from Giardia Lamblia; A8B2U2; purified Giardia FBPA; Potency, µM (series often up to 59.6 µM), without a hit: at the highest dose activity, negative = inhibition, most hits filed as inhibitors; actives 0.71% (n = 290,000); AID 2451, 2010; further: nearly all actives have a fitted effect of over 55% in size
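40 nM FBPA preincubated 10 min at RT with compound (up to 57.5 uM final), then substrate plus GAPDH/TPI/NAD/arsenate coupling and diaphorase/resazurin added. Fluorescence read after 20 min at RT, 525/598 nm.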
RE007 growth inh – qHTS Assay for Inhibitors of the HIV-1 protein Vpr; Potency, µM (highest dose often 92.2 µM), inactives show at the top dose activity change, negative = less growth, actives largely listed as inhibitors; actives 0.21% (n = 360,000); S. pombe RE007 Vpr strain, BacTiter-Glo ATP luminescence, 24 h; AID 651644, 2012; active means well fitted falling curve with a large enough effect; inconclusive means small, poorly fitted or top-dose-only effect; inactive means no such curve, though single readings can be large or run the other way; further: nearly all actives have a fitted effect of over 50% in size
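Fission yeast strain RE007, carrying one chromosomally integrated HIV-1 vpr copy, was seeded at OD 0.01 in PMG+AL medium with 23 nL pinned compound. After 24 h at 30 °C and 99% humidity, viability was read by BacTiter-Glo luminescence.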
LmPK inh – qHTS Assay for Inhibitors of Leishmania Mexicana Pyruvate Kinase (LmPK) | Potency, µM (doses to about 57.5 µM), inactives show at the top dose activity change, negative = inhibition, hits mostly inhibitors | actives 0.37% (n = 290,000) | purified LmPK, Kinase-Glo ATP luminescence, 1 h
Target sequence (Q27686 whole entry, looked up): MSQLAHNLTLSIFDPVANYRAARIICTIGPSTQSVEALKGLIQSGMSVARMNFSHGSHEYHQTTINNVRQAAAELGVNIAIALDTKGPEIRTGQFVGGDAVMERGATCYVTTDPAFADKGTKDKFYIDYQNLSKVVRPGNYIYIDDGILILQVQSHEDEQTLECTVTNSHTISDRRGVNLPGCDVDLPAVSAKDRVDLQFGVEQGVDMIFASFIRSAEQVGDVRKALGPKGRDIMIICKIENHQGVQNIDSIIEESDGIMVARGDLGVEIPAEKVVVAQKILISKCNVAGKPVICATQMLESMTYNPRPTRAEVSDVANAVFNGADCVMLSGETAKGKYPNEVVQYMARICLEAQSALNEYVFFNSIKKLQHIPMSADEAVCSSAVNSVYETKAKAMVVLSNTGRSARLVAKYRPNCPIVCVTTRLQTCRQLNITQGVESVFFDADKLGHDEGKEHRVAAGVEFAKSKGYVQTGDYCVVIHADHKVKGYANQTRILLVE
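Purified LmPK (0.1 nM) with 0.5 mM PEP and 0.1 mM ADP in imidazole buffer pH 7.2 with MgCl2/KCl, 1 h at room temperature. ATP formed was read by luciferase luminescence and normalized to no-enzyme and uninhibited controls.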
Tb PYK inh – qHTS of Trypanosoma Brucei Inhibitors | TbPYK enzyme, Kinase-Glo Plus ATP luminescence, 45 min | actives 0.12% (n = 410,000) | Potency, µM (titrated, usually from 76.8 µM), without a hit: top-dose activity, negative = inhibition, most hits filed as inhibitors; further: nearly all actives have a fitted effect of over 50% in size
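Assay buffer: 50 mM TEA pH 7.2, 100 mM KCl, 10 mM MgCl2, 0.05% BSA, 0.01% Tween-20. Pyruvate kinase from T. brucei plus substrate met compound, then ADP (130 uM final). Luminescence was read post 45 min RT.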
Starred values were filed as active, the others as inactive; ? = inconclusive; · = no result shown; ! = repeats disagree; [ ] = another dose, or the depositor's remark. Hits are enriched below; roughly 0.95% of the tested compounds scored in any of these assays. Unless noted, the call rests on the fitted dose curve; in most records, active means well fitted curve in the direction sought with a large enough effect; inconclusive means small, poorly fitted or top-dose-only effect, or another doubt; inactive means no such curve, though single readings can be large; an effect the other way counts as inactive or inconclusive. On the % scale 0 is the no-effect control and ±100 the full control effect; potency means the concentration at half of the fitted maximal effect.

SMILES | FBPA Giardia inh | RE007 growth inh | LmPK inh | Tb PYK inh
CCn1c(C(=O)N2CCCC(C(=O)NCCc3ccc(C)cc3)C2)cc2sccc21 (stereo unspecified) | 0% | 10% | 1% | 35µM*
COC(=O)CCC(=O)OC1(C)C(=O)C2=CN(Cc3ccc4c(c3)OCO4)C(c3ccc(OC)cc3)=CC2=C(Br)C1=O (stereo unspecified) | -19%[12.9 µM] | 3% | -8%[11.5 µM] | 2%
O=C(O)C1(C(=O)O)CCC1 | · | 9%[18.4 µM] | · | -12%
Cc1ccc(-c2nc3ccc(C(=O)O)cc3nc2-c2ccc(C)cc2)cc1 | · | 2% | 7% | -2%
Fc1cccc(NCc2cn3ccccc3n2)c1 | 21% | 7% | -22% | 2%
Cc1ccc(-c2noc(CN(C(=O)COc3cc(C)cc(C)c3C)C(C)C)n2)cc1 | · | · | · | -14%
CCN(CC)c1ccc(/C=N/NC(=O)c2ccccn2)cc1 | -22% | 12% | -14% | -7%
Cc1ccc(C(=O)c2oc3ccccc3c2NC(=O)COc2ccc(C(C)(C)C)cc2)cc1 | · | · | · | -7%
N#CC(C#N)=Cc1cc(O)c(O)c(O)c1 | 16µM* | · | · | -26%
Clc1cc(Cl)c(OCC#CI)cc1Cl | · | · | · | 4%
Cc1ccc(NCc2ccccc2OCc2ccccc2F)cc1 | -11% | -22% | -2% | 4%
O=C1C(Nc2ccc(O)cc2)=C/C(=N/S(=O)(=O)c2cccs2)c2ccccc21 | ? | -30% | ? | -23%
Cc1cc(C)c(S(=O)(=O)Nc2ccc[nH]c2=O)c(C)c1 | 5.6µM* | 18% | 5% | -14%
Cc1ccc(NC2Sc3ccccc3NC2=O)cc1 (stereo unspecified) | -22% | 26% | -9% | 14µM*
O=C1N=c2ccccc2=C1c1sc(=O)[nH]c1O | -2% | 9% | 10µM* | ?
C=C(C)C(=O)OCC1CN2C(CCC(C)C2c2ccc(Br)cc2)C(=O)O1 (stereo unspecified) | 0%[12.9 µM] | · | · | ·
O=C(Nc1nc(-c2ccc(Cl)cc2Cl)cs1)C1CCCO1 (stereo unspecified) | -6% | 16µM* | 0% | -1%
CN(C)c1ncc2nc(-c3cc(F)cc(F)c3)c(=O)n(C3CC3)c2n1 | -1% | · | · | ·
O=C(N/N=C/c1ccccc1)c1[nH]ncc1Br | -6% | -13% | 13µM* | ?
N#C/C(=C/c1ccc(N2CCOCC2)o1)c1ccc(Br)cc1 | · | -5% | 2% | 25µM*
O=[N+]([O-])c1ccc(Nc2ccccc2)c2nonc12 | 1% | · | -12% | -4%
CCOC(=O)c1[nH]c2ccc(C)cc2c1N | -19% | -2% | 13µM* | -23%
CC(C)=CCC/C(C)=C\CC/C(C)=C\CC/C(C)=C\CC1=C(C)C(=O)c2ccccc2C1=O | · | · | · | 0%
CC(C)(C)[Si](C)(C)c1c2c(nc3ccc(OCc4ccccc4)cc13)-c1cccc(=O)n1C2 | -12% | · | · | ·
Oc1ccc(-c2n[nH]c(=S)n2Cc2ccco2)cc1 | -2% | -8% | 11µM* | ?
SMILES | FBPA Giardia inh | RE007 growth inh | LmPK inh | Tb PYK inh
O=C1C=Cc2ccccc2C1=O | 3.5µM* | · | -16% | ·
O=C(CSc1cccc[n+]1[O-])c1cc(Cl)ccc1Cl | ? | 5µM* | 0% | 2%
C[C@H](/C=C/[C@H](C)C(C)(C)O)[C@H]1CC[C@H]2/C(=C/C=C3C[C@@H](O)C[C@H](O)C3)CCC[C@]12C | · | · | · | 7%
COc1cccc(-c2cncnc2Nc2ccc(F)cc2)c1 | -8% | · | · | ·
O=C(/C=C\Nc1cccc(F)c1)c1cccs1 | 6% | ? | ? | -7%
CC(=O)OCC(=O)[C@@]1(O)[C@H](C)C[C@H]2C3C[C@H](F)C4=CC(=O)C=CC4(C)C3[C@@H](O)CC21C (stereo partly specified) | · | · | · | -5%
O=S(=O)(NCc1cc(-c2ccccc2Cl)no1)c1ccc(Cl)cc1 | 1% | 32µM* | 2% | ?
CCOC(=O)C1=C(Cc2ccc(OC)cc2)C(=O)c2ccccc2C1=O | 1.4µM* | -12% | -17% | ?
O=C(C1CCN(C2CC(=O)N(c3cccc(Cl)c3)C2=O)CC1)N1CCCC1 (stereo unspecified) | -3% | 13µM* | -1% | 4%
Cc1cccc(CS(=O)(=O)CC2Nc3ccc(C(=O)NCc4ccccc4)cc3NC2=O)c1 (stereo unspecified) | · | · | · | -2%
CNC(=O)c1nnsc1S(=O)c1ccc(Cl)cc1 (stereo unspecified) | -17% | 35µM* | -3% | -15%
CC(C)CCOc1ccc(Oc2nc(N(C)C)nc(N(C)C)n2)nn1 | · | · | · | 1%
Cc1cccc(-n2c(CNC(=O)c3ccc(S(=O)(=O)N4CCCCC4)cc3)n[nH]c2=S)c1 | 8% | 5% | 10% | 7.9µM*

Screens: PubChem, National Center for Advancing Translational Sciences (NCATS)
